This excerpt belongs to a sample that is enriched for hits.
ST2 inh – IL1RL1 inhibition. Q01638. AlphaLISA ST2-Fc/biotin-IL-33 interaction, 1 h. inhibition, % for hits at 17 µM. hit rate 2.3% among 78,000. AID 1259354; in the data active = inhibition above about 30%
Target sequence (Q01638 whole entry, looked up): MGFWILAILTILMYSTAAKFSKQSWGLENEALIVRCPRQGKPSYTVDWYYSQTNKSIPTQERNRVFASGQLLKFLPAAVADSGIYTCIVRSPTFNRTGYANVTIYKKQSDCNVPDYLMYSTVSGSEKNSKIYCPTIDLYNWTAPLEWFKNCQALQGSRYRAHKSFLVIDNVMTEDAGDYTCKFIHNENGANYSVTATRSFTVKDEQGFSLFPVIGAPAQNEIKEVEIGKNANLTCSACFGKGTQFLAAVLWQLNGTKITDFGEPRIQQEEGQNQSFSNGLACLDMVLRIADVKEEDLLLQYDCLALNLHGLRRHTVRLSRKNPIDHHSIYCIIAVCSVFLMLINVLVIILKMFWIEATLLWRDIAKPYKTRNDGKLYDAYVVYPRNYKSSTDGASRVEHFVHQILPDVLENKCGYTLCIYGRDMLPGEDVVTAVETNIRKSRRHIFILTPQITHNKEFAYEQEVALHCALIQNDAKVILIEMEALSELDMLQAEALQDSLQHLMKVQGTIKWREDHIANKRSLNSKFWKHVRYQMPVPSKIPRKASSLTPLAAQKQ
The depositor's hits bear a star; i = inactive; ! = repeats disagree.

SMILES	ST2 inh
CCc1ccc(CN2CCC3(CCCN(Cc4ccccc4F)C3=O)C2)o1 (stereo not given)	i
O=C(NCc1cnn2ccccc12)c1cccc(Cn2cccn2)c1	i
N#Cc1c(N=c2oc3ccccc3cc2C(N)=O)sc2c1CCCC2	i
COc1ccc(Cl)cc1N1C(=O)C2C3CCC(C3)C2C1=O (stereo not given)	i
COc1ccccc1OCC(=O)Nc1ccccc1C(C)(C)C	i
COc1ccc(CN2CCN(Cc3cc(OC)c(OC)cc3OC)CC2)cc1	i
O=[N+]([O-])c1cc(C=Nc2ccccc2I)ccc1Br	35.0%*
COc1ccc(/C=C2\SC(=O)N(c3ccc(O)cc3)C2=O)cc1	i
COc1cccc(C(=O)Nc2ccc(C)c(OCc3cc(=O)n4cccc(C)c4n3)c2)c1	31.0%*
CCCC(=O)N1c2ccccc2NC2=C(C(=O)CCC2)C1c1ccc(N(C)C)cc1 (stereo not given)	i
Cc1ccc(-n2cc(CN(C)CCc3c(C)n[nH]c3C)c(-c3ccc(F)cc3)n2)cc1	i
O=[N+]([O-])c1ccccc1OCCOc1cccc2cccnc12	i
O=S(=O)(c1ccccc1)c1nc(-c2ccc(F)cc2)oc1N1CCCCC1	i
COc1ccc(Cl)cc1NC(=O)c1cc2c(=O)n3ccccc3nc2s1	37.0%*
CC(C)(C)c1ccc(S(N)(=O)=O)cc1	i
O=C(NC[C@H]1O[C@@H](CO)[C@@H](O)[C@H]1N1CCN(c2ccccc2)CC1)N1CCOCC1	i
CN(C)c1ccc(/C=C/c2nc3ccccc3c(=O)n2CCCO)cc1	i
COc1ccc(NC2=CC(=NS(=O)(=O)c3ccc(Cl)cc3)c3ccccc3C2=O)cc1	93.0%*
C=CCOc1ccc(C(=O)O)cc1	i
O=C(Cn1c(=O)sc2ccccc21)NCc1cccnc1	i
Cc1cc(C)c([N+](=O)[O-])cc1-c1ccc(C=C2C(=O)NC(=O)NC2=O)o1	36.0%*
O=C(N[C@H]1CCN2C(=O)c3cc(-c4ccccc4F)ccc3NC(=O)[C@@H]2C1)c1ccco1	60.0%*
COc1ccc(C(=O)c2nc3ccccc3n2C)cc1	i
O=[N+]([O-])c1ccc(-c2nc(NCc3cccnc3)c3ccccc3n2)cc1	96.0%*!
CCN1CCN(C(=O)C2CCC(=O)N2C2CCCC2)CC1 (stereo not given)	i
SMILES	ST2 inh
Cc1ccc(N2C(=O)C3N=NN(CC(=O)Nc4ccc(Br)cc4)C3C2=O)cc1 (stereo not given)	i
CN1CCC(Cc2noc(-c3cccc(-n4cnnc4)n3)n2)CC1	i
Cc1csc(=Nc2ccccc2)n1CC(O)c1ccc([N+](=O)[O-])cc1 (stereo not given)	39.0%*
CCNC(=O)CC1SC(=Nc2ccc(OC)cc2)N(C)C1=O (stereo not given)	i
O=C1NN(c2cccc(Br)c2)C(=O)/C1=C\c1ccccc1	i
COc1ccc(-c2ccc(C(=O)NCc3cc(=O)[nH]cn3)o2)cc1	i
O=c1oc(-c2cc([N+](=O)[O-])ccc2Cl)nc2ccc(I)cc12	i
c1nc(-c2cc(NC3CCCC3)nc3[nH]ccc23)cc(N2CCOCC2)n1	30.0%*
O=C(C[C@@H]1CCNC[C@@H]1Cc1cc(COc2ccccc2)on1)N1CCOCC1	i
CCN(CC)c1ccc(/C=C2\SC(=O)N(CC(=O)N3CCOCC3)C2=O)cc1	i
O=C1C[C@@H]2CCN(Cc3ccccc3)C[C@@H]2CCN1C1CCCCC1	76.0%*
COc1ccc(-c2nc(C#N)c(N3CCOCC3)o2)cc1	i
CC(C)(C)C(=O)NCCc1nc2ccccc2[nH]1	i
CN1C[C@@H](NC(=O)c2ccco2)C[C@H]1c1nc(-c2cccnc2)no1	49.0%*
O=C(Nc1ccc(F)c(Cl)c1)c1cc2c(=O)n3ccccc3nc2s1	i
O=C(CCCOc1ccc(Cl)cc1)NCCc1nc2ccccc2[nH]1	i
Cc1ccc(OCCCN2CCCCC2)c([N+](=O)[O-])c1	i
CN(C)c1ccc(C(=O)N2N=C(c3cccc(Br)c3)CC2(O)C(F)(F)F)cc1 (stereo not given)	i
COc1ccc(Oc2nc3c(c(=O)n(Cc4ccccc4)c(=O)n3C)n2C)cc1	35.0%*
O[C@H]1[C@H](NCc2ccc(-c3ccccc3)cc2)[C@H]2CO[C@H](O2)[C@@H]1Oc1ccccc1	i
Cc1ccccc1N1CCN(c2ncccc2CNC(=O)C2COC(=O)N2)CC1 (stereo not given)	i
O=C(O)c1ccc2c(c1)C(=O)N(c1cccc(Cl)c1)C2=O	i
COc1ccc(N=c2oc3ccccc3cc2C(=O)Nc2ccc(C)cc2)cc1	i
CN1C(=O)S/C(=C/c2ccccc2OCc2ccc(C(=O)O)cc2)C1=O	i
CN1C[C@@H](NC(=O)Nc2cccc(F)c2)C[C@H]1c1nc(-c2cccnc2)no1	i
CCOc1ccc(C=C2C(=O)OC3(CCCCC3)OC2=O)cc1OC	i
CCN1C(=O)CC(c2ccccc2)Sc2ccccc21 (stereo not given)	i
CC1=NN(c2ccccc2)C(=O)C1C(c1cccc(Cl)c1)C(C#N)C#N (stereo not given)	62.0%*
COc1ccc(/C=C/C#N)cc1OC	i

From PubChem BioAssay
